About 3,300 (8.5%) of roughly 39,000 compounds were called active. Many of the other results were omitted from the sample, so actives are more common in it than they were.

This assay relates to HepG2. The experiment in a line: cytotoxicity call (relative viability < 0.9). The note with it: 10 µM.
Regarding `COc1ccc(NC(=O)N(C)C[C@@H]2Oc3ccc(NS(C)(=O)=O)cc3C(=O)N([C@H](C)CO)C[C@@H]2C)cc1`, the cytotoxicity call was “inactive”.
Take `Cc1ccc(S(=O)(=O)N(C)C[C@@H]2OCCCC[C@H](C)Oc3ccc(NC(=O)CCC(F)(F)F)cc3C(=O)N([C@H](C)CO)C[C@@H]2C)cc1`: the cytotoxicity call is “inactive”.
Turning to `C[C@H]1CN([C@@H](C)CO)C(=O)Cc2cc(NC(=O)Nc3ccc(F)cc3)ccc2O[C@H]1CN(C)S(=O)(=O)c1ccc(Oc2ccccc2)cc1`, the cytotoxicity call was “active”.
As to `COc1ccc(NC(=O)Nc2ccc3c(c2)C(=O)N([C@H](C)CO)C[C@H](C)[C@@H](CN(C)C(=O)Nc2cccc4ccccc24)OCCCC[C@@H](C)O3)cc1`, the cytotoxicity call was “inactive”.
Turning to `COc1ccc(CN(C)C[C@@H]2Oc3ccc(NC(=O)Nc4ccc(C(F)(F)F)cc4)cc3C(=O)N([C@H](C)CO)C[C@@H]2C)cc1`, the cytotoxicity call was “active”.
In the case of `Cn1c(=O)c2[nH]c(C3CCCC3)nc2n(C)c1=O`, the cytotoxicity call was “inactive”.
Take `C[C@@H]1CN([C@H](C)CO)C(=O)CCCn2nncc2CO[C@H]1CN(C)S(=O)(=O)c1cccc(C#N)c1`: the cytotoxicity call was “inactive”.
On to `C[C@@H]1CN([C@H](C)CO)C(=O)c2cc(NC(=O)NC3CCCCC3)ccc2O[C@@H]1CN(C)Cc1ccc(-c2ccccc2)cc1`, for which the cytotoxicity call was “active”.
In the case of `Cc1ccccc1C(OCCN(C)C)c1ccccc1.O=C(O)CC(O)(CC(=O)O)C(=O)O` (stereo unspecified), the cytotoxicity call was “inactive”.
As to `C[C@@H]1CN([C@@H](C)CO)C(=O)c2c(c3ccccc3n2C)-c2ccccc2CO[C@H]1CN(C)Cc1ccc(C(F)(F)F)cc1`, the cytotoxicity call is “inactive”.
As for `COCCOC(=O)N1C(=O)[C@@]2(c3cc(C#Cc4ccc(OC)cc4)ccc31)[C@H](c1ccccc1OCCO)N1[C@H](c3ccccc3)[C@H](c3ccccc3)OC(=O)[C@H]1[C@@H]2C(=O)NC[C@H](O)c1ccccc1`, the cytotoxicity call was “inactive”.
For `C[C@@H]1CCCCO[C@H](CN(C)Cc2ccc(C(F)(F)F)cc2)[C@H](C)CN([C@@H](C)CO)C(=O)c2cc(NS(=O)(=O)c3cccs3)ccc2O1`, the cytotoxicity call is “active”.
On to `C[C@H]1CN([C@@H](C)CO)C(=O)Cc2cc(NC(=O)CCCCCC(=O)Nc3ccccc3N)ccc2O[C@H]1CN(C)Cc1ccc(Cl)c(Cl)c1`, for which the cytotoxicity call is “inactive”.
Take `C[C@H](CO)N1C[C@H](C)[C@H](CN(C)Cc2ccc(C(F)(F)F)cc2)Oc2c(NC(=O)Nc3cccc4ccccc34)cccc2C1=O`: the cytotoxicity call was “inactive”.
For `C[C@H](CO)N1C[C@H](C)[C@H](CN(C)S(=O)(=O)c2ccc(F)cc2)Oc2ccc(NC(=O)Nc3ccc(C(F)(F)F)cc3)cc2C1=O`, the cytotoxicity call is “inactive”.
The value for `O=C(Nc1ccn([C@H]2O[C@H](CO)[C@@H](O)[C@@H]2O)c(=O)n1)c1ccccc1` was “inactive”; that for `C[C@@H](Oc1ccccc1Cl)c1nc2ccc(Cl)cc2[nH]1` was “inactive”; that for `C[C@H]1CN([C@@H](C)CO)C(=O)Cc2cc(NS(=O)(=O)c3ccccc3)ccc2O[C@@H]1CN(C)Cc1ccc(Cl)c(Cl)c1` was “active”.
In the case of `Cc1ccc(OCCn2c(CC(C)(C)C)nc3ccccc32)cc1`, the cytotoxicity call was “inactive”.
In the case of `COc1ccc(NC(=O)Nc2ccc3c(c2)C(=O)N([C@@H](C)CO)C[C@H](C)[C@H](CN(C)Cc2ccc(-c4ccccc4)cc2)O3)cc1`, the cytotoxicity call is “inactive”.
As for `S=C1NCN(CCc2ccccc2)CN1`, the cytotoxicity call is “inactive”.

The record behind these values is the antibiotic and cytotoxicity screens of Wong et al. (2023).
